# Results published in the supplement of paper PMC6411743.
# ± gives the standard deviation of the averaged measurements. The full data set covers some 6,200 targets. This sample favours those with the largest changes.
# Tests used:
# Experiment in all cases: NP40-soluble protein abundance relative to vehicle (solubility fold change) (ratio); higher = more soluble protein in presence of AMP-PNP
# [1] = target: T1, A0A087WXD1|Q96T83 (UniProt Q96T83)
# T1 sequence (whole entry): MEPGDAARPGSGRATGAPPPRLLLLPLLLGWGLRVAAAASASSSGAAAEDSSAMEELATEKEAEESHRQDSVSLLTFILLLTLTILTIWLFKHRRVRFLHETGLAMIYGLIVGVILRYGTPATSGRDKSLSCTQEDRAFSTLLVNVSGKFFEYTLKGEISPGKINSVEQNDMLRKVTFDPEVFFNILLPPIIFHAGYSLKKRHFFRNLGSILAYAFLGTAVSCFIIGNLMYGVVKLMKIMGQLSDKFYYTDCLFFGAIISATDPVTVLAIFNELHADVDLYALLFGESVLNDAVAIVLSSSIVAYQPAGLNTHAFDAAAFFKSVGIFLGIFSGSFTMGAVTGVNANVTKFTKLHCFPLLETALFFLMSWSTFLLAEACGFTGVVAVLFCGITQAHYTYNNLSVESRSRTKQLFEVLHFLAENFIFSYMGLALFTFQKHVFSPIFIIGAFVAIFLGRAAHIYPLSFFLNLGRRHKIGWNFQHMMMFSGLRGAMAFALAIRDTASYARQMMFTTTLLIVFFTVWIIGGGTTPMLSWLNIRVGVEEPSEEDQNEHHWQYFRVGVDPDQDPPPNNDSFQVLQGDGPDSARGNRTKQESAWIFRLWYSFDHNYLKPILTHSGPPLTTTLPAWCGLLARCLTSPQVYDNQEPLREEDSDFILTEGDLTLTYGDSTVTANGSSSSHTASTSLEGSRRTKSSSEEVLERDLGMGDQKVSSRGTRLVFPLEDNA
# In short: (§1)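 Data come from three independent experiments in which Dounce-homogenised Jurkat crude lysate was treated at eight concentrations from 0.1 to 10 mM. Treatment ran 10 min at room temperature and then 3 min at 37 °C, after which 0.8% NP40 and benzonase were added for 60 min at 4 °C before ultracentrifugation. The supernatant underwent TMT labelling and LC-MS/MS, and vsn-normalised intensities were expressed as fold change against the detergent-processed vehicle in each replicate.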
# [2] = target: A0A087WY00|F8W6H6|Q9Y4I1|Q9Y4I1-2|G3V394|Q9Y4I1-3 (UniProt Q9Y4I1)
# Sequence of A0A087WY00|F8W6H6|Q9Y4I1|Q9Y4I1-2|G3V394|Q9Y4I1-3 (Q9Y4I1 whole entry, one chain of several): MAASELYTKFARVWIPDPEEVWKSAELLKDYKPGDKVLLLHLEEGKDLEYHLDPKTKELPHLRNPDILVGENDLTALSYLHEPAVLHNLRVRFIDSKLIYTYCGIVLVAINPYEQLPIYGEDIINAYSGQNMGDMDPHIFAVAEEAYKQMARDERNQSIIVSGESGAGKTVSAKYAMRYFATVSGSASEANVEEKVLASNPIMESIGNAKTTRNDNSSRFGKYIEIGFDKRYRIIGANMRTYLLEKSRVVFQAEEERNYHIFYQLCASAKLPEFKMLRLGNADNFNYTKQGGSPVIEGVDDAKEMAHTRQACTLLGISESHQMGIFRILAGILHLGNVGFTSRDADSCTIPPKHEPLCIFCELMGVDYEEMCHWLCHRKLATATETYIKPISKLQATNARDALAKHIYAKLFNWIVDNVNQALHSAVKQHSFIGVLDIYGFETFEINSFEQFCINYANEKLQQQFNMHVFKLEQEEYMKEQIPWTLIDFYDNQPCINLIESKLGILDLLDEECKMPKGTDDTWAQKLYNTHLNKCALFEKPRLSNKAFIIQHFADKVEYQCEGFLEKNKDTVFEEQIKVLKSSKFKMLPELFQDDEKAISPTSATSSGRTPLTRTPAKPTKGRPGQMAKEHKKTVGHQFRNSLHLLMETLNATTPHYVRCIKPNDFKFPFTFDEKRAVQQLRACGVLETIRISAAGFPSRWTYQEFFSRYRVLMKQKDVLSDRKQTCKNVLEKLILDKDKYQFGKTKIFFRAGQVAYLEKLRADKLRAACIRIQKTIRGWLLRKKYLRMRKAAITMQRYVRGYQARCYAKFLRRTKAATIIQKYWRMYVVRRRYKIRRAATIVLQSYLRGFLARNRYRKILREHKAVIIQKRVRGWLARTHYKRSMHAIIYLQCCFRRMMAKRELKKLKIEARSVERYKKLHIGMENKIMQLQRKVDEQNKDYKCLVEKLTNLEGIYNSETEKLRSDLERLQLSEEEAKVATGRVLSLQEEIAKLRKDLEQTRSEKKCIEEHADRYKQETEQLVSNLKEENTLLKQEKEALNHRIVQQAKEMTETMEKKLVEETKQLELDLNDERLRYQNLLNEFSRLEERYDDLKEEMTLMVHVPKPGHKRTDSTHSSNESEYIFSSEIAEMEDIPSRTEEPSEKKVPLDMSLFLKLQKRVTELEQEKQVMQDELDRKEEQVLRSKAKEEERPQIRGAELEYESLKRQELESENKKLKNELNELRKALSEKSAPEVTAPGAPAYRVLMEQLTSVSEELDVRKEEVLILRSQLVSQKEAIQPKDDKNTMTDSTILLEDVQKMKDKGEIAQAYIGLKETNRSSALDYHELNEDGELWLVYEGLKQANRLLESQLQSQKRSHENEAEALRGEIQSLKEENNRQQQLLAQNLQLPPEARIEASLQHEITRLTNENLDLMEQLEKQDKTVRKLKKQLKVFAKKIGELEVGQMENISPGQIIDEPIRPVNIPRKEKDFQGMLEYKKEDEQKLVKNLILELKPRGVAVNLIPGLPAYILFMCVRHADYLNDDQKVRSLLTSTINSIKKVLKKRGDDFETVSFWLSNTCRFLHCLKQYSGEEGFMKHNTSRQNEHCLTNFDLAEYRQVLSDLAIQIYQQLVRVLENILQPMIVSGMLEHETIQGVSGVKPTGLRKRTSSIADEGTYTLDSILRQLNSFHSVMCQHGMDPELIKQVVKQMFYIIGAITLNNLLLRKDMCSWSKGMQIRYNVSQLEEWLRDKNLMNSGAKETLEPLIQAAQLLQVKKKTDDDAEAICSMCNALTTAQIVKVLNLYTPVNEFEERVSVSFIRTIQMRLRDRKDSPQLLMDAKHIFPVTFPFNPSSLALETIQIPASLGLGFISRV
# In short: as §1
# [3] = target: T2, A0A087WYG2|E9PFH7|Q9UPT6 (UniProt Q9UPT6)
# T2 sequence (whole entry): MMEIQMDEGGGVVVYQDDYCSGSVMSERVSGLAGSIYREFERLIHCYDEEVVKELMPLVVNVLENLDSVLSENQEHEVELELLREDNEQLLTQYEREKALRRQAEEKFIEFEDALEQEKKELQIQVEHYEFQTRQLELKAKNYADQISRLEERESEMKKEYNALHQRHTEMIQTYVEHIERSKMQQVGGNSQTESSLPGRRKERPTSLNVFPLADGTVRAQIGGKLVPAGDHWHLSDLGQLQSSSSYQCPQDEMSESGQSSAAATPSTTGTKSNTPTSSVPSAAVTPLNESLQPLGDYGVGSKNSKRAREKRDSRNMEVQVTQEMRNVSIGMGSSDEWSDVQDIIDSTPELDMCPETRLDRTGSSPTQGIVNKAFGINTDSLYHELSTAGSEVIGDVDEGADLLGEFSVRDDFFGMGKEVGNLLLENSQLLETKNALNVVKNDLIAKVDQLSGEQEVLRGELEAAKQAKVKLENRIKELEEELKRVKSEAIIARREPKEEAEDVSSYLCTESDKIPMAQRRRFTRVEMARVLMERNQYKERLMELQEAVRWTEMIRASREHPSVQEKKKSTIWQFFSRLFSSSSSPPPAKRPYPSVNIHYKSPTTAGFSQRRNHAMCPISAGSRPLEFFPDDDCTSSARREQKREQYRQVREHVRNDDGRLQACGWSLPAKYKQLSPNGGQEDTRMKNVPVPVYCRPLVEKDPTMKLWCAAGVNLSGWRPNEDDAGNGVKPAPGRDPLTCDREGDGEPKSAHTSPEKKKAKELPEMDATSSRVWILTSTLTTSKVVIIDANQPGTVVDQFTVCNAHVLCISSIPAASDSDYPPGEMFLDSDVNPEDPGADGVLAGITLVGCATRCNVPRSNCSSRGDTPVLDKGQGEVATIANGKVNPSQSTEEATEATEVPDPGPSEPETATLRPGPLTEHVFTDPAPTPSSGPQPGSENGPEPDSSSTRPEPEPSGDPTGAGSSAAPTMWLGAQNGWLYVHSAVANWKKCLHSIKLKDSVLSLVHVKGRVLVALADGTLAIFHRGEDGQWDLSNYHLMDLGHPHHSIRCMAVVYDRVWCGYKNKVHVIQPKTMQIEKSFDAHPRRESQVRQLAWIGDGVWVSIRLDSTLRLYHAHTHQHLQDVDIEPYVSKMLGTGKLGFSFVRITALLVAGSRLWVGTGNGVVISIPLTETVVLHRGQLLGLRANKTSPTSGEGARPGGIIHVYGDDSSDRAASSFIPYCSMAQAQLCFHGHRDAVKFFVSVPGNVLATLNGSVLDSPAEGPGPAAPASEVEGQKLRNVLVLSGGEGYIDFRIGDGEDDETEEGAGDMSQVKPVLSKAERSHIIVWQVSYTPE
# In short: as §1
# [4] = target: T3, A0A087WYN9|Q7Z478 (UniProt Q7Z478)
# T3 sequence (whole entry): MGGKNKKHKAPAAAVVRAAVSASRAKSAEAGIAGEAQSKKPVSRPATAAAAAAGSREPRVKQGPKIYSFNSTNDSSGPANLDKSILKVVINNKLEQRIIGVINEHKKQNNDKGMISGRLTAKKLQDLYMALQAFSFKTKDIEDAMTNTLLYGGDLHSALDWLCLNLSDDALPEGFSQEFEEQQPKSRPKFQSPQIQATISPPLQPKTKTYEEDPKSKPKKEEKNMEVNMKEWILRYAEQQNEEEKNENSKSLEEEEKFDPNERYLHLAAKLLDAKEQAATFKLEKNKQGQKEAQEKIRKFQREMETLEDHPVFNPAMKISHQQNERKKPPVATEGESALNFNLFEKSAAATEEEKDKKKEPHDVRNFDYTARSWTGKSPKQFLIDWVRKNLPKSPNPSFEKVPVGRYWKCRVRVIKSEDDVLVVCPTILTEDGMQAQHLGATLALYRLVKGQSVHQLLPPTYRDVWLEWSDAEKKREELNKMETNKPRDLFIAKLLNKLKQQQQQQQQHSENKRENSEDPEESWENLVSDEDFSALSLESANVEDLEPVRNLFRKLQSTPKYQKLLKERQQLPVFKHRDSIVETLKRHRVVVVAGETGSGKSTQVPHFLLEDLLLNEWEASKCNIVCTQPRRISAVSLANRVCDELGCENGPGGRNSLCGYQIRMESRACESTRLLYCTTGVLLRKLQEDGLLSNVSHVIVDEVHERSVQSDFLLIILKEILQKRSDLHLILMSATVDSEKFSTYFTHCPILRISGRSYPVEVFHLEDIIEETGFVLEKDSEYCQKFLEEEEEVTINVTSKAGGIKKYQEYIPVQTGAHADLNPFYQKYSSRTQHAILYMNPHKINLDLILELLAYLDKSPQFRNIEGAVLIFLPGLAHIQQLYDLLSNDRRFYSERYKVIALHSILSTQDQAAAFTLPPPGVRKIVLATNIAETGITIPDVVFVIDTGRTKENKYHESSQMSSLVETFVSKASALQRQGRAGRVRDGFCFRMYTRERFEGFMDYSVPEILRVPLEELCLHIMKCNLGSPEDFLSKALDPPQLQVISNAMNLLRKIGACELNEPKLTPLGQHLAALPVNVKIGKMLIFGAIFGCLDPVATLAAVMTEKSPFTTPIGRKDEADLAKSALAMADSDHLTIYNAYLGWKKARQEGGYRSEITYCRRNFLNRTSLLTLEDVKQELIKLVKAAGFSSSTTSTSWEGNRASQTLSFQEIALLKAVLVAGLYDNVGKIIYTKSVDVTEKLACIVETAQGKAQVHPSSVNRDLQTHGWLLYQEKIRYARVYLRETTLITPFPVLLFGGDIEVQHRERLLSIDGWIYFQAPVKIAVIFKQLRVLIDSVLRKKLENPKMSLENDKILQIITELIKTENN
# In short: as §1
# [5] = test system: A0A087WZ62
# In short: as §1
# [6] = target: T4, A0A087X0V5|P29728|P29728-2 (UniProt P29728)
# T4 sequence (whole entry): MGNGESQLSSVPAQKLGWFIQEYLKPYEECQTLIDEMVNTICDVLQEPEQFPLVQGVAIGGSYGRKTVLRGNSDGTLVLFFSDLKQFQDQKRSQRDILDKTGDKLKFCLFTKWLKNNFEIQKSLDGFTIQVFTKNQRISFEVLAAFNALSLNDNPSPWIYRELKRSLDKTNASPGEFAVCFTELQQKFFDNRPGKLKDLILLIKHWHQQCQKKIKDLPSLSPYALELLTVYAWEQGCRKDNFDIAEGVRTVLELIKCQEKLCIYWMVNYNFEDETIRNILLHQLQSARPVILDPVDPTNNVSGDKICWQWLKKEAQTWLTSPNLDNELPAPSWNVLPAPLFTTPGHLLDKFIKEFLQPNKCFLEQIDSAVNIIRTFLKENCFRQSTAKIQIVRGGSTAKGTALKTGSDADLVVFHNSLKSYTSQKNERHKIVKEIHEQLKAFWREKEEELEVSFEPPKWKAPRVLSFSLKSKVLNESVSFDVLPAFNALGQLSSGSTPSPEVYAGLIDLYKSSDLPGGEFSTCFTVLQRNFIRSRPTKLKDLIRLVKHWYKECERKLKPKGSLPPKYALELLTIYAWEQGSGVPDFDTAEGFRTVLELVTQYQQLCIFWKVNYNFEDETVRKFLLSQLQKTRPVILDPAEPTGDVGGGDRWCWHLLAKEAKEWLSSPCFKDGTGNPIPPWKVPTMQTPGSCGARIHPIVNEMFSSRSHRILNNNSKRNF
# In short: as §1
# [7] = target: A0A087X1K6|H0YK05|Q9Y2Y9 (UniProt Q9Y2Y9)
# Sequence of A0A087X1K6|H0YK05|Q9Y2Y9 (Q9Y2Y9 whole entry, one chain of several): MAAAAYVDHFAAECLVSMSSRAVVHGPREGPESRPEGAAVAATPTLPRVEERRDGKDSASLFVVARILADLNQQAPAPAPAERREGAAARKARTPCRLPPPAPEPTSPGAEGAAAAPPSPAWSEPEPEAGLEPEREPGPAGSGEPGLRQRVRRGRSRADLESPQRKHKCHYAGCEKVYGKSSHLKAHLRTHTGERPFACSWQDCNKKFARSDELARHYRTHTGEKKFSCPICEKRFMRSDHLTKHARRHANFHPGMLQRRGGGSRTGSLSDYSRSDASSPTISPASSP
# In short: as §1
# [8] = target: A0A087X1Z1|A0A0G2JPW5|A0A0G2JQX1|A0A0G2JSA7|Q96RT8|Q96RT8-2 (UniProt Q96RT8)
# Sequence of A0A087X1Z1|A0A0G2JPW5|A0A0G2JQX1|A0A0G2JSA7|Q96RT8|Q96RT8-2 (Q96RT8 whole entry, one chain of several): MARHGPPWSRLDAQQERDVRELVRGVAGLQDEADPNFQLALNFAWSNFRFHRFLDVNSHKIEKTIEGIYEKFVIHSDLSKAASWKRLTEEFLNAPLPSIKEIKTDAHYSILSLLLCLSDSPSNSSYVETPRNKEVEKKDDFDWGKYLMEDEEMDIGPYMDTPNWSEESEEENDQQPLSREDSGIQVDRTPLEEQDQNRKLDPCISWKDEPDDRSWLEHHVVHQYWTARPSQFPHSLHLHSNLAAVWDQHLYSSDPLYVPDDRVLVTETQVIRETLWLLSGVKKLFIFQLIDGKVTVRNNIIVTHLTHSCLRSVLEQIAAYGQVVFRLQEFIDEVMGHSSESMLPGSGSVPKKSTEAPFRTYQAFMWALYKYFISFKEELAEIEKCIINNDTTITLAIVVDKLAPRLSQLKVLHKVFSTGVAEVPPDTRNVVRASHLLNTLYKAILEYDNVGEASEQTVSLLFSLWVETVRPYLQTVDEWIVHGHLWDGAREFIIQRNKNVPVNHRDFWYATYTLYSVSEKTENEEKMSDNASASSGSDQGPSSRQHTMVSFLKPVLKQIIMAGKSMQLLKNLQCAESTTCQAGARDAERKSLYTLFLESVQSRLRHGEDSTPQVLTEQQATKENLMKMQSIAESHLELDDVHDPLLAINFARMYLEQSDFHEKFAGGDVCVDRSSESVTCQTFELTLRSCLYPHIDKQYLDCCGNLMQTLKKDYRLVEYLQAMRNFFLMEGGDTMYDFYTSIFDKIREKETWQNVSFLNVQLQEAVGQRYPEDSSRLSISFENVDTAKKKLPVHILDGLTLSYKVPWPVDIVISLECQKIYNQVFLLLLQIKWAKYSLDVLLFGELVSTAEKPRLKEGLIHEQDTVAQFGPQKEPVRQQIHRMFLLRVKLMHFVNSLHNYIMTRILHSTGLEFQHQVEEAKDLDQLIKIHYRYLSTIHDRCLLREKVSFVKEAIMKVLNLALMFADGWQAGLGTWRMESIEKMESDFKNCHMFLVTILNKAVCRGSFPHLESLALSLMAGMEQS
# In short: as §1
# [9] = target: A0A096LP25|Q2M2I8|Q2M2I8-2 (UniProt Q2M2I8)
# Sequence of A0A096LP25|Q2M2I8|Q2M2I8-2 (Q2M2I8 whole entry, looked up, one chain of several): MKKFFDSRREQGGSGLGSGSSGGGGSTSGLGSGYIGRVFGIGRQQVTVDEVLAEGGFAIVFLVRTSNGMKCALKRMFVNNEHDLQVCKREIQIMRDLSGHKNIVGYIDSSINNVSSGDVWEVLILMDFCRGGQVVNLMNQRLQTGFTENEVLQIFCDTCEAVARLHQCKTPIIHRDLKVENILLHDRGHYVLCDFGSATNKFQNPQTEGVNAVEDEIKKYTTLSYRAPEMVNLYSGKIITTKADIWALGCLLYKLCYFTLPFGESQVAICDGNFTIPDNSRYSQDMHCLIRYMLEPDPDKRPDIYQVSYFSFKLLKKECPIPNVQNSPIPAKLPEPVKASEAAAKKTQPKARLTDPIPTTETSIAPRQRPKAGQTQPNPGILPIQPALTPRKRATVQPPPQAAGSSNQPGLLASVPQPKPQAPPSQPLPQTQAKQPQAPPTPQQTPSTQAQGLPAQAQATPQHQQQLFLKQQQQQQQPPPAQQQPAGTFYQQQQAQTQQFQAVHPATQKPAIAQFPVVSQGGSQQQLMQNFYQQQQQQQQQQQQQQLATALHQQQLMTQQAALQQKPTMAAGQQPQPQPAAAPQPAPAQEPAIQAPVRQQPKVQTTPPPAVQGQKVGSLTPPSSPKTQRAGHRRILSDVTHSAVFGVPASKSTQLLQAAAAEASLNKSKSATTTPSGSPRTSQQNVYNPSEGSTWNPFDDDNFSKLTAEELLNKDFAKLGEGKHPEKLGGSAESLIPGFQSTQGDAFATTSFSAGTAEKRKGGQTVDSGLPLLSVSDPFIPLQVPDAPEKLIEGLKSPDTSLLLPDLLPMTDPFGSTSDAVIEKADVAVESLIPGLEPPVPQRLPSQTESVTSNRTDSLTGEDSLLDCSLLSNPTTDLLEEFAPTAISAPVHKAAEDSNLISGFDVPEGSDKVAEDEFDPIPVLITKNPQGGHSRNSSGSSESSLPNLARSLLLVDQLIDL
# In short: as §1
compound,measurement,setting,value
Nc1ncnc2c1ncn2[C@@H]1O[C@H](COP(=O)(O)OP(=O)(O)NP(=O)(O)O)[C@@H](O)[C@H]1O [adenylyl imidodiphosphate],NP40-soluble protein abundance,[1]; concentration: 1mM,0.971 ± 0.05
same,NP40-soluble protein abundance,[1]; concentration: 2mM,0.973 ± 0.015
same,NP40-soluble protein abundance,[1]; concentration: 4mM,0.958 ± 0.033
same,NP40-soluble protein abundance,[1]; concentration: 6mM,0.948 ± 0.038
same,NP40-soluble protein abundance,[1]; concentration: 8mM,0.935 ± 0.027
same,NP40-soluble protein abundance,[1]; concentration: 10mM,0.9324 ± 0.0081
same,NP40-soluble protein abundance,[2]; concentration: 1mM,1.9 ± 0.27
same,NP40-soluble protein abundance,[2]; concentration: 2mM,1.97 ± 0.29
same,NP40-soluble protein abundance,[2]; concentration: 4mM,2.07 ± 0.28
same,NP40-soluble protein abundance,[2]; concentration: 6mM,2 ± 0.31
same,NP40-soluble protein abundance,[2]; concentration: 8mM,1.96 ± 0.29
same,NP40-soluble protein abundance,[2]; concentration: 10mM,2.01 ± 0.24
same,NP40-soluble protein abundance,[3]; concentration: 1mM,1.01 ± 0.034
same,NP40-soluble protein abundance,[3]; concentration: 2mM,1.03 ± 0.025
same,NP40-soluble protein abundance,[3]; concentration: 4mM,1.03 ± 0.025
same,NP40-soluble protein abundance,[3]; concentration: 6mM,0.988 ± 0.026
same,NP40-soluble protein abundance,[3]; concentration: 8mM,0.981 ± 0.022
same,NP40-soluble protein abundance,[3]; concentration: 10mM,1 ± 0.023
same,NP40-soluble protein abundance,[4]; concentration: 1mM,1.31 ± 0.067
same,NP40-soluble protein abundance,[4]; concentration: 2mM,1.49 ± 0.079
same,NP40-soluble protein abundance,[4]; concentration: 4mM,1.73 ± 0.18
same,NP40-soluble protein abundance,[4]; concentration: 6mM,1.9 ± 0.22
same,NP40-soluble protein abundance,[4]; concentration: 8mM,2.01 ± 0.24
same,NP40-soluble protein abundance,[4]; concentration: 10mM,2.1 ± 0.29
same,NP40-soluble protein abundance,[5]; concentration: 1mM,0.976 ± 0.026
same,NP40-soluble protein abundance,[5]; concentration: 2mM,0.963 ± 0.027
same,NP40-soluble protein abundance,[5]; concentration: 4mM,0.931 ± 0.022
same,NP40-soluble protein abundance,[5]; concentration: 6mM,0.952 ± 0.014
same,NP40-soluble protein abundance,[5]; concentration: 8mM,0.946 ± 0.028
same,NP40-soluble protein abundance,[5]; concentration: 10mM,0.936 ± 0.017
same,NP40-soluble protein abundance,[6]; concentration: 1mM,1.13 ± 0.0059
same,NP40-soluble protein abundance,[6]; concentration: 2mM,1.07 ± 0.091
same,NP40-soluble protein abundance,[6]; concentration: 4mM,1.26 ± 0.049
same,NP40-soluble protein abundance,[6]; concentration: 6mM,1.24 ± 0.086
same,NP40-soluble protein abundance,[6]; concentration: 8mM,1.358 ± 0.011
same,NP40-soluble protein abundance,[6]; concentration: 10mM,1.29 ± 0.02
same,NP40-soluble protein abundance,[7]; concentration: 1mM,0.998 ± 0.029
same,NP40-soluble protein abundance,[7]; concentration: 2mM,0.998 ± 0.03
same,NP40-soluble protein abundance,[7]; concentration: 4mM,0.971 ± 0.024
same,NP40-soluble protein abundance,[7]; concentration: 6mM,1.01 ± 0.016
same,NP40-soluble protein abundance,[7]; concentration: 8mM,0.991 ± 0.03
same,NP40-soluble protein abundance,[7]; concentration: 10mM,0.996 ± 0.0047
same,NP40-soluble protein abundance,[8]; concentration: 1mM,0.946 ± 0.021
same,NP40-soluble protein abundance,[8]; concentration: 2mM,1 ± 0.057
same,NP40-soluble protein abundance,[8]; concentration: 4mM,0.951 ± 0.032
same,NP40-soluble protein abundance,[8]; concentration: 6mM,0.972 ± 0.029
same,NP40-soluble protein abundance,[8]; concentration: 8mM,0.962 ± 0.018
same,NP40-soluble protein abundance,[8]; concentration: 10mM,0.96 ± 0.016
same,NP40-soluble protein abundance,[9]; concentration: 1mM,1.07 ± 0.02
same,NP40-soluble protein abundance,[9]; concentration: 2mM,1.11 ± 0.041
same,NP40-soluble protein abundance,[9]; concentration: 4mM,1.11 ± 0.026
same,NP40-soluble protein abundance,[9]; concentration: 6mM,1.09 ± 0.024
same,NP40-soluble protein abundance,[9]; concentration: 8mM,1.08 ± 0.02
same,NP40-soluble protein abundance,[9]; concentration: 10mM,1.11 ± 0.012
